molecular target: ADD2; assay: pooled miR-30 sensor sort-seq; sequence = guide strand; settings: shRNA
Further: reference of the scale not given here.

Sequence | sensor-assay potency score (higher = more potent)
TTCACTGCAAGAAACTCCCTTA | 0.39
TTCTAGTTTCTTCCTCTCCACC | -1.02
TTGATAGGCGTCATCATGGAGA | -0.575
TTCCTCTCCACCTCTTTCTTGT | -0.367
TTGGCTAGTCACTTTGAGCAGC | -0.569
TCTGTTGTTTTGATCCTCCTTA | 0.276
TAGAGGTATCAACATCCGTGTC | -1.2
TTTGGTATCCTCGTCTCCCTTG | -0.18
TATAGCTCTTCCATCCATCATT | -1.04
TTTAGTTTTGAAGTGCCTGAGA | -0.472
TAAATGTAGAGATAGCTCCATC | -0.556
TGACTTCACATCTTGTCGGTTT | -0.214
TTGTTCTCGAATCTTGTTCCTC | -0.198
TCTTATAGCTCTTCCATCCATC | -0.635
TTGCTTGTTTCTGTCTTCTTAG | -0.81
TCAAGTTCTAGTTTCTTCCTCT | 0.727
TTTCTGTCTTCTTAGTACCTTC | -0.453

Source: the OligoGym collection
